Structures are written as SMILES. Among all 52,000 compounds or so, about 4,300 (8.3%) were called active. The sample holds actives, similar compounds and a random draw of the others, so the mix is not that of the screen. Rule as the data show it: active = survival mostly below about 52% (no sharp cut-off); inactive = mostly above about 56%.

The assay has as its system DeltatarO mutant. The assay is described as follows: S. aureus survival, RN4220 and DeltatarO strains – OD600, teichoic acid synthesis inhibitors, primary screen (AID 463173). To be noted: S. aureus RN4220 wild type/DeltatarO growth, OD600, 18 h, stronger effect = lower value, screened at 18.75 µg/mL (by protocol).
`CCN(CC)c1ccc(NC(=O)C(NS(=O)(=O)c2cccs2)C(C)C)c(C)c1` (centres undefined): the survival was 141% (inactive).
For the compound `CC(=NCCCn1ccnc1)c1c(C(F)(F)F)[nH]n(-c2nc3ccccc3s2)c1=O`, the survival is 120% (inactive).
For the compound `Cc1ccc(-c2cc3ncc(C(=O)c4cc([N+](=O)[O-])ccc4O)cn3n2)cc1`, the survival was 8% (active).
In the case of `CCOc1ccc2c(c1)[C@@H]1C=CC[C@@H]1[C@H](c1ccccc1Cl)N2` it was -10% (active); in that of `Cc1ccc(S(=O)(=O)c2cn(Cc3cccc(C)c3)c3cc4c(cc3c2=O)OCO4)cc1`, 101% (inactive).
As to `COC(=O)c1ccc(C=Nc2ccc(O)c(-c3nc4ccccc4o3)c2)cc1`, the survival is 93% (inactive).
Take `COc1ccccc1N1CCN(C(=O)c2cn(C)c3ccc(S(=O)(=O)N(C)C4CCCCC4)cc3c2=O)CC1`: the survival is 83% (inactive).
In the case of `O=C(CSc1cn(CCNC(=O)c2c(F)cccc2F)c2ccccc12)Nc1ccc(F)cc1`, the survival is 128% (inactive).
With `CCOC(=O)c1cc2c(=O)n3ccccc3nc2n(Cc2ccco2)c1=NC(=O)c1ccc(Br)cc1`, the survival is 55% (inactive).
Consider `CCc1ccc2nc(N3CCN(C(=O)c4ccco4)CC3)sc2c1`, for which the survival is 86% (inactive).
Next, `O=C(NCc1ccc(F)cc1)c1ccc2oc(=O)n(Cc3ccccc3)c2c1`: -2% (active).
Turning to `Cc1ccc(-c2noc(CSc3nnc(C)n3-c3ccc(F)cc3)n2)cc1`, the survival was 61% (inactive).
Next, `CCCN(C(=O)Cn1ncc2c([nH]c3ccccc32)c1=O)c1ccc(F)cc1`: 101% (inactive).
In the case of `CC(=O)Nc1ccc(NC2OC(=O)c3ccccc32)cc1` (centres undefined), the survival is 50% (inactive).
For `Cc1ccc(NCc2nc3ccccc3n2CCOc2ccccc2)cc1`, the survival was 3% (active).
Next, `COc1ccc(-c2cc(C(=O)NCCc3ccccc3)c3c(-c4ccccc4)[nH]nc3n2)cc1`: 87% (inactive); `CCNc1nc2c(c(=O)n(C)c(=O)n2C)n1CC(O)COc1ccccc1` (centres undefined): 61% (inactive); `CCN(C(=O)c1cc2c(s1)-c1c(C)cccc1OC2)c1cc(C)ccc1C`: -1% (active).
For the compound `Cc1ccc(N2C(=O)CSC23C(=O)N(CC(=O)NCCc2ccccc2)c2ccccc23)cc1C` (centres undefined), the survival is 95% (inactive).
Regarding `CCOc1ccc(OCC)c(NC(=O)CN(c2ccc(C)cc2)S(=O)(=O)c2c(C)n[nH]c2C)c1`, the survival was 32% (active).
Regarding `CCOc1ccc(-c2cc(C(=O)NCc3ccccc3Cl)c3ccccc3n2)cc1`, the survival is 89% (inactive).
As for `CCS(=O)(=O)N1CCCc2cc(C(=O)Nc3cc([N+](=O)[O-])ccc3C)ccc21`, the survival was 42% (active).
Turning to `Cc1cc(OCC(=O)N2CCC(c3nc4ccccc4s3)CC2)ccc1Cl`, the survival is 23% (active).
Take `COc1ccc(-c2cccc(NS(=O)(=O)c3cc(C)c(Cl)cc3C)c2)nn1`: the survival is 102% (inactive).
Regarding `COc1ccc(C(=O)Nc2cc(-c3nc4ncccc4o3)ccc2C)cc1Br`, the survival was 40% (active).
In the case of `Cc1ccc(C(=O)Nc2cc(-c3nc4cc(Cl)ccc4o3)ccc2C)c(C)c1` it was 85% (inactive); in that of `CCC(Sc1nnc(-c2ccc(OC)cc2)c(-c2ccc(OC)cc2)n1)C(=O)Nc1cccc(OC)c1` (centres undefined), 94% (inactive).
In the case of `Cc1ccc(NC(=O)c2sc3ncnc(N(C)C4CCCCC4)c3c2C)cc1`, the survival is 144% (inactive).
In the case of `CC1CCN(C(=O)c2ccc3nc(N4C(=O)CCC4=O)sc3c2)CC1` it was 95% (inactive); in that of `Cc1ccccc1Nc1c(-c2ccc(O)cc2)nc2c(C)cccn12`, 72% (inactive).
Next, `Cc1ccc(CN(C(=O)COc2ccccc2Cl)c2ccccn2)o1`: 59% (inactive); `COc1ccccc1NC(=O)c1oc2ccccc2c1NC(=O)C1CCCCC1`: 43% (active); `CCNc1nc(NC(C)(C)C)nc(Oc2ccc(=O)n(C)n2)n1`: 68% (inactive).
As to `CCOC(=O)c1cnc2cc(F)c(F)cc2c1Nc1ccccc1O`, the survival is 156% (inactive).
In the case of `CCOC(=O)CCc1c(C)nc2c(-c3ccccc3)c(C)[nH]n2c1=O` it was 87% (inactive).
On to `Cc1nc2ncnn2c(C)c1CCC(=O)N1CCN(c2ccc(F)cc2)CC1`, for which the survival is 89% (inactive).
In the case of `COC(=O)c1ccccc1NC(=O)c1ccc2c(c1)CCN2S(=O)(=O)c1ccc(Cl)cc1` it was 69% (inactive); in that of `Cc1cccc(Cn2c(-c3cccc(Br)c3)nc3ccccc32)c1`, 122% (inactive); in that of `COc1cccc(N2CCN(C(=O)CCc3c(C)nc4c(c3C)c(=O)n(C)c(=O)n4C)CC2)c1`, 98% (inactive).
With `O=c1c2cnn(-c3ccc(F)cc3)c2ncn1Cc1ccccc1Cl`, the survival was 100% (inactive).
For the compound `COc1ccc(Nc2nc3ccccc3nc2NS(=O)(=O)c2ccc(C)cc2)c(OC)c1`, the survival is 63% (inactive).
Consider `CC(C)c1ccc(NS(=O)(=O)c2ccc3nc(-c4ccccc4)[nH]c3c2)cc1`, for which the survival was 67% (inactive).
As to `CCOC(=O)C1CCN(C(=O)Cc2cccc3ccccc23)CC1`, the survival was 82% (inactive).
With `CC(C)c1ccc(OCC(=O)N(Cc2ccc(N(C)C)cc2)C2CCS(=O)(=O)C2)cc1` (centres undefined), the survival was 43% (active).
As to `Cc1ccc(F)cc1NC(=O)CCc1c(C)nn(-c2ccc(N3CCCC3)nn2)c1C`, the survival was 78% (inactive).
On to `CCSc1nnc2c(n1)OC(c1ccc(C)s1)Nc1ccccc1-2` (centres undefined), for which the survival was 71% (inactive).
With `O=C(NCCO)C(=O)NCC(c1ccc2c(c1)OCO2)N1CCOCC1` (centres undefined), the survival was 75% (inactive).
Consider `CCOC(=O)c1c(C)[nH]c(C)c1S(=O)(=O)N1CCCC(C(=O)N2CCN(c3ccccc3F)CC2)C1` (centres undefined), for which the survival is 84% (inactive).
In the case of `COc1ccc(N2CC(NC(=O)/C=C\c3ccc(OC)c(OC)c3)CC2=O)cc1` (centres undefined) it was 55% (inactive); in that of `CCc1ccc(C2CC(=O)Nc3cc4c(cc32)OCO4)cc1` (centres undefined), 59% (inactive); in that of `Cc1ccc(S(=O)(=O)c2nc(-c3cccs3)oc2SCC(=O)Nc2cc(C)cc(C)c2)cc1`, 70% (inactive).
For the compound `CCn1c2c(c(=O)n3ncc(C(=O)N4CCN(c5ccc(C(C)=O)cc5)CC4)c13)CN(Cc1ccc(OC)cc1)CC2`, the survival is 126% (inactive).
For `CC1(C)CC(=O)c2cc(-c3nc(-c4ccc(Cl)cc4)cs3)c(=O)n(-c3cccc(F)c3)c2C1`, the survival is 70% (inactive).
On to `Cc1ccc2c(=O)cc(C(=O)Nc3nnc(C)s3)oc2c1`, for which the survival is 76% (inactive).
Take `COc1ccc(CNC(=O)C(=O)NCC(c2ccc3c(c2)OCO3)N2CCOCC2)cc1` (centres undefined): the survival is 99% (inactive).
For the compound `CCOc1ccc(C(=O)NCCSc2c(C)[nH]c3ccccc23)cc1OCC`, the survival was 56% (inactive).
Consider `O=C(Nc1ccc2oc(-c3ccccc3F)nc2c1)c1ccccc1Cl`, for which the survival is 49% (active).
Next, `O=C(Cn1ncc2c3ccccc3n(Cc3ccc(F)cc3)c2c1=O)NCCC1=CCCCC1`: 85% (inactive); `Cc1cccc(OCc2nnc(SCC(=O)N3c4ccccc4CCc4ccccc43)o2)c1`: 99% (inactive).
In the case of `COc1ccc(Nc2nc(N)nc(CSc3nc4ccccc4s3)n2)cc1` it was 21% (active); in that of `CCOC(=O)c1ccc(NS(=O)(=O)c2ccc(Br)s2)cc1`, 38% (active).
Take `CC(C)NC(=O)CSc1nc2ccccc2c(=O)n1Cc1ccc(C(=O)NC(C)C)cc1`: the survival was 105% (inactive).
With `Cc1ccccc1NC(=O)C(=O)NCC(c1ccc2c(c1)OCO2)N1CCN(c2ccccc2)CC1` (centres undefined), the survival was 73% (inactive).
Consider `CCOc1cccc(C(=O)Nc2ccc(Cl)cn2)c1`, for which the survival is 72% (inactive).
Consider `COc1cc2nc(C3CCC3)n(N)c(=O)c2cc1OC`, for which the survival is 75% (inactive).
In the case of `COc1ccc(NC(c2nnc(-c3ccccc3)o2)c2ccccc2F)cc1Cl` (centres undefined), the survival is 59% (inactive).
For the compound `Cc1ccc(CNC(=O)c2cc(=O)c3cc(C)c(C)cc3o2)cc1`, the survival is 77% (inactive).
Regarding `Cc1noc(Cn2c(=O)c3cc4c(cc3n(CC(=O)Nc3cccc(Cl)c3)c2=O)OCO4)n1`, the survival was 122% (inactive).
Next, `CCC1SC(=S)N(CC(=O)O)C1=O` (centres undefined): 100% (inactive); `Cc1ccccc1Nc1c(-c2cccnc2)nc2ccc(Cl)cn12`: 92% (inactive).
Take `CCOC(=O)c1ccc(NC2=CC(c3ccc(O)c(OCC)c3)N(c3ccc(C(=O)OCC)cc3)C2=O)cc1` (centres undefined): the survival was 59% (inactive).
As for `CCn1c(C)c(C)c2cc(C(=O)NCc3ccc(OC)cc3OC)ccc21`, the survival is 70% (inactive).
Consider `CCOc1cc(CNc2ccc(O)cc2)cc(Cl)c1OCc1ccccc1`, for which the survival was 1% (active).
Next, `CCOC(=O)c1ccc(-c2ccc(/C=C(\C#N)c3nc4ccc(C)cc4[nH]3)o2)cc1`: 32% (active); `CCOc1ccc2c(c1)c(=O)c(S(=O)(=O)c1ccc(C)cc1)cn2Cc1ccccc1Cl`: 82% (inactive); `CCc1ccc(-c2nc(CN3CCC(C(=O)NCCc4ccc(Cl)cc4)CC3)c(C)o2)cc1`: 77% (inactive).
In the case of `Cc1ccc(Cl)cc1N1CCN(C(=O)CCSCc2ccccc2F)CC1` it was 89% (inactive).
For `COc1cc(Cl)c(C)cc1NC(=O)c1cc2c(s1)-c1c(C)cccc1OC2`, the survival is 90% (inactive).
With `CCOC(=O)c1cccc(NC(=O)CCNS(=O)(=O)c2cccc3nonc23)c1`, the survival is 46% (active).
As for `CCn1cc2nc(SCc3cccc(F)c3)n(CCc3ccccc3)c(=O)c2n1`, the survival was 71% (inactive).
In the case of `Cc1ccc(C(C)C)c(OCC(=O)Nc2ccc3c(c2)nc(CCNC(=O)c2ccco2)n3C)c1` it was 54% (inactive).
Regarding `CSc1ccc(CCNC(=O)c2ccc(-c3nc(COc4ccc(C)cc4)c(C)o3)cc2)cc1`, the survival was 82% (inactive).
As for `Oc1ccccc1-c1nc2cnccn2c1Nc1ccc(Cl)cc1`, the survival was 15% (active).
As for `CCOCCCn1c(SCC(=O)NCCCOC)nc2c(sc3ccccc32)c1=O`, the survival was 126% (inactive).
Turning to `COc1cccc(C2=CC(c3cc(Br)ccc3F)n3nnnc3N2)c1` (centres undefined), the survival is -2% (active).
In the case of `O=C(Nc1nnc(S(=O)(=O)N2CCOCC2)s1)c1ccccc1F`, the survival is 86% (inactive).
Take `CCOc1ccc(CNC(=O)c2ccc3c(c2)sc2nc(-c4ccc(OC)cc4)cn23)cc1`: the survival is 84% (inactive).
Turning to `CCCCN(CC)CCCNC(=O)c1cn(CC(C)C)c(=O)c2c1c1ccccc1n2C`, the survival was 115% (inactive).
Regarding `CC(Oc1ccccc1)C(=O)Nc1ccc(C(=O)OCc2cc(=O)n3ccsc3n2)cc1` (centres undefined), the survival is 87% (inactive).
For the compound `Cc1c(Cl)cccc1NC(=O)c1cc(-c2cccs2)on1`, the survival was 66% (inactive).
In the case of `CCc1ccc(NC(=O)CSc2nc3ncccc3[nH]2)cc1`, the survival is 86% (inactive).
Turning to `COc1ccc(C(=O)Nc2ccccc2)cc1S(=O)(=O)Nc1ccc(Br)cc1`, the survival was 78% (inactive).
Regarding `O=C(NCCCN1CCN(c2ccc(F)cc2)CC1)Nc1ccc(Cl)cc1`, the survival is 72% (inactive).
Take `CCCCc1c(C)nc2c(-c3ccc(Cl)cc3)c(C)[nH]n2c1=O`: the survival was -2% (active).
